HCV inhibitor = qHTS Assay for Inhibitors of Hepatitis C Virus (HCV); Huh7.5.1 HCVcc-Cre infection, luciferase reporter, 44 h; Potency, µM (series often up to 41.8 µM), without a hit: top-dose activity change, negative = inhibition, most hits filed as inhibitors; hit rate 3.4% among 340,000; AID 651820, 2012; note: % is set by controls: 0 for no effect and ±100 for the full control effect
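HCVcc-Cre virus at an moi near 0.5 was added right after compound to cells cultured 4 h from seeding (1,000 cells/well). Luciferase activity was determined 44 h later, 15 min after substrate addition at RT.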
AMA1-RON2 inh = qHTS for Inhibitors of AMA1-RON; Towards Development of Antimalarial Drug Lead: Primary Screen. Plasmodium falciparum AMA1 (3D7) - RON2 peptide interaction. AlphaScreen AMA1-biotinylated RON2 peptide binding. Potency, µM (titrated, usually from 58.2 µM), without a hit: at the highest dose activity change, negative = inhibition, actives largely listed as inhibitors. hit rate 0.2% among 360,000;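 note: 0% = vehicle wells and -100% = peptide control; nearly all actives have a fitted effect of over 45% in size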
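AMA1 (3D7) with his tag at 25 nM final met compounds first, then biotinylated RON2 peptide at 25 nM; detection used donor plus acceptor beads, 10 µg/mL apiece, read by AlphaScreen after 30 min at room temperature.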
Pf growth 96h = Primary qHTS for delayed death inhibitors of the malarial parasite plastid, 96 hour incubation; hit rate 6.9% among 320,000; P. falciparum luciferase reporter growth, 96 h; Potency, µM (series often up to 28.7 µM), for the others: top-dose activity change, negative = inhibition, usual class: inhibitors; note: % is set by controls: 0 for no effect and ±100 for the full control effect
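Readout is luminescence from an integrated firefly luciferase in P. falciparum. Red cells, 2% hematocrit and 0.05% parasitemia final, were cultured with compound through two parasite generations (96 hours) at 37 C, 5% CO2.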
NS1 function inh = qHTS Assay for Inhibitors of Influenza NS1 Protein Function | Potency, µM (doses to about 46.1 µM), inactives show top-dose activity, positive = more growth | hit rate 0.4% among 270,000 | AID 2326, 2010; calls by dose curve; note: actives are rising curves; nearly all actives have a fitted effect of over 50% in size
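S. cerevisiae expressing influenza A NS1, grown in glucose, washed, then diluted 1:100 into pH 6.0 -URA galactose medium with 23 nl compound. Growth recovery read as OD600; NS1-free strain serves as control.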
Pf growth 48h = Primary qHTS for delayed death inhibitors of the malarial parasite plastid, 48 hour incubation; hit rate 5.9% among 310,000; Potency, µM (series often up to 28.7 µM), for the others: top-dose activity change, negative = inhibition, most hits filed as inhibitors; P. falciparum luciferase growth in erythrocytes, 48 h; note: % is set by controls: 0 for no effect and ±100 for the full control effect
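A one-generation exposure of luciferase-tagged malaria parasites in RPMI 1640/Albumax erythrocyte culture, 37 C and 5% CO2. Inhibition is inferred from decreased luminescence after adding detection reagent.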
SARS PLP yeast = qHTS of Yeast-based Assay for SARS-CoV PLP | Potency, µM (series often up to 32.9 µM), for inactives: top-dose activity, positive = growth rescue, usual class: activators | AID 485353, 2010 | S. cerevisiae expressing SARS-CoV PLpro, growth rescue | hit rate 0.19% among 330,000; calls by dose curve; note: 0% is about no effect; nearly all actives have a fitted effect of over 55% in size
Numbers without * were called inactive; ? = inconclusive; · = no result shown; [ ] = another dose, or the depositor's remark. Rows were chosen to be rich in hits. Some 12% of all compounds tested hit in one or more screens of this group. Unless noted, calls come from the whole dose curve; as a rule, active = well fitted curve in the direction sought with a large enough effect; inconclusive = small, poorly fitted or top-dose-only effect, or another doubt; inactive = no such curve, though single readings can be large; an effect the other way counts as inactive or inconclusive. Potency is the fitted concentration of half-maximal effect.

SMILES	HCV inhibitor	AMA1-RON2 inh	Pf growth 96h	NS1 function inh	Pf growth 48h	SARS PLP yeast
COCCN1Cc2cccc(C(=O)NCCc3ccccc3)c2C1=O	-10.0%	-2.3%	13.8%	-2.7%	-7.6%	0.2%
CCNc1nnc(SCC(=O)N2c3ccccc3NC(=O)CC2C)s1 (centres undefined)	20.6%	-4.4%	?	·	-21.0%	-4.1%
Cc1ccc(S(=O)(=O)NCc2ccccc2)cc1C(=O)N1CCCCCCC1	-25.1%	27.7%	-0.3%	·	-11.9%	0.8%
CCOc1ccc(C(=O)Nc2ccccc2N2CCN(C(=O)c3ccccc3)CC2)cc1[N+](=O)[O-]	?	3.1%	1.65µM*	11.1%	1.31µM*	0.1%
CCc1noc(C)c1C(=O)Nc1nc(-c2ccc(F)cc2)c(C)s1	-19.7%	-7.7%	?	10.1%	-21.7%	-7.3%
Cc1ccc(S(=O)(=O)N2CCOC2CNC(=O)C(=O)NCc2ccccn2)cc1 (centres undefined)	·	49.0%	18.0%	22.4%	9.1%	2.9%
Brc1ccc(Nc2nc3ccccc3n3nnnc23)cc1	·	·	?	-6.5%	·	-20.1%
CCOc1ccccc1OCCCC(=O)Nc1sccc1C(N)=O	?	6.1%[11.6 µM]	?	-0.4%	11.7µM*	-1.2%
COc1ccc2nc(C)cc(NCc3cccc(C(F)(F)F)c3)c2c1	10µM*	-10.7%	?	-10.2%	0.928µM*	-3.0%
O=C(c1ccc2c(=O)n(Cc3ccco3)c(=S)[nH]c2c1)N1CCN(c2ccccc2)CC1	?	-6.5%	11.7µM*	-5.0%	6.6%	-5.4%
O=C(Oc1ccc2ccc(=O)oc2c1)c1ccccc1	9.1%	3.4%	9.28µM*	-2.1%	9.9%	-5.0%
O=C(COc1ccccc1Cl)NCCCNC(=O)c1ccco1	3.1%	2.9%	7.4%	?	-9.5%	0.5%
CCn1c(=N)n(CC(=O)C(C)(C)C)c2ccccc21	5.6%	0.0%	9.28µM*	-7.4%	·	16.3%
C/C(=N\NC(=O)CSc1nc(C)[nH]c1[N+](=O)[O-])c1ccc(F)cc1	-5.4%	24.6%	?	3.5%	4.0%	0.7%
O=C(Nc1ccccc1N1CCN(C(=O)c2ccccc2)CC1)c1cc(Br)ccc1Cl	?	-14.7%	?	?	?	-5.8%
COc1ccc(OC)c(C2=Nn3c(nnc3C3CCCCC3)SC2)c1	15.8µM*	-7.6%	9.28µM*	-6.7%	?	-0.5%
CC[C@]12c3[nH]c4ccc(Cl)cc4c3CCN1C(=O)[C@@H](CC(=O)NCc1cccc(C(F)(F)F)c1)C[C@@H]2C(=O)N1CCN(C(=O)c2ccco2)CC1	31.6µM*	-25.6%	·	·	·	-2.3%
COc1ccc(NC(=O)CN(C)CC(=O)Nc2sc3c(c2C#N)CCC3)cc1	-14.6%	100.9%	9.28µM*	·	?	-4.2%
O=C(OCC(=O)N1CCN(C(=O)c2ccco2)CC1)c1cc(-c2ccco2)nc2ccccc12	26.0%	21.2µM*	?	22.2%	53.3%	-8.4%
Cc1cc(NC(=O)c2cccs2)ncc1NC(=O)C(C)(C)C	8.2%	-3.0%	-6.6%	-9.6%	282.4%	-6.8%
Cc1cccc(Nc2ccccc2C(=O)OCC(=O)NCc2ccco2)c1C	-16.1%	-3.9%	11.7µM*	-3.4%	?	-5.8%
O=C(NCc1ccco1)C1CCCN1C(=O)Nc1ccccc1Cl (centres undefined)	5.4%	-4.4%	13.6%	0.9%	13.1%	-0.1%
COc1cc(C(C)=O)ccc1OCC(=O)Nc1cc(S(=O)(=O)N2CCOCC2)ccc1N1CCCC1	23.3%	6.2%	·	·	·	·
Cc1cccc(CN2C(=O)c3ccccc3S(=O)(=O)c3ccc(C(=O)NCCCN4CCCC4)cc32)c1	5.8%	-10.8%	?	2.3%	10.4µM*	-4.0%
O=C(c1cc2ccccc2[nH]1)N(Cc1cccnc1)CC1CCCN(C2CCCCC2)C1 (centres undefined)	?	-6.2%	?	-2.1%	10.4µM*	-3.4%
SMILES	HCV inhibitor	AMA1-RON2 inh	Pf growth 96h	NS1 function inh	Pf growth 48h	SARS PLP yeast
Cc1cc(N2C(=O)CCC2=O)n(-c2ccccc2)n1	-10.0%	11.6%	10.4µM*	?	3.9%	-6.5%
O=C(c1cccc(F)c1)N1CCN(S(=O)(=O)c2ccccc2)CC1	14.4%	1.0%	·	?	·	1.8%
Cc1cc(S(=O)(=O)N(Cc2ccccc2Cl)c2ccc3c(c2)CCC3)ccc1-n1cnnn1	-9.7%	12.4%	86.5%	-7.0%	11.7µM*	-8.6%
COc1ccc(Nc2ncnc3ccc(C)cc23)cc1	-6.2%	9.0%	11.7µM*	-43.7%	?	-13.7%
COc1ccc(C2NC(C(=O)O)Cc3c2[nH]c2ccccc32)cc1CN1CCN(c2ccc(F)cc2)CC1 (centres undefined)	-17.0%	32.8%	?	0.2%	10.4µM*	-0.4%
O=C(CC1C(=O)NCCN1Cc1c(F)cccc1Cl)NCCCN1CCCC1=O (centres undefined)	4.5%	12.9%	?	4.1%	-4.0%	2.2%
CN(C)CCNc1cc(-c2ccncc2)nc2ccccc12	-1.7%	0.0%	3.29µM*	2.1%	11.7µM*	-0.1%
CCOC(=O)c1cnc(SCc2ccc(Cl)c(Cl)c2)nc1N1CC1	11.2µM*	-0.4%	·	·	·	·
Cc1cc(Br)ccc1NC(=O)CN(C)C(=O)COc1cccc2c1OC(C)(C)C2	-0.2%	103.6%	-22.1%	·	?	-1.1%
C=CCNc1nc(N2CCOCC2)nc(N2CCOCC2)n1	-23.8%	-2.8%	13.1µM*	-3.8%	-13.7%	9.6%
Cc1cc(F)ccc1N1CCC(N2CCN(CCC(C)C)C(CCO)C2)CC1 (centres undefined)	10µM*	-12.3%	1.2%	-3.2%	?	-1.5%
O=C(N/N=C/c1ccc(O)cc1)c1cc(C23CC4CC(CC(C4)C2)C3)[nH]n1	-15.3%	7.9%	-26.8%	-1.3%	-25.0%	0.7%
Cc1cccc(C)c1Nc1nnc(SCC(=O)Nc2cc(S(=O)(=O)N3CCCCC3)ccc2Cl)s1	?	-0.1%	?	?	13.1µM*	-3.3%
Cc1nc(CN(C)Cc2nc(Cc3cccc(F)c3)no2)cs1	5.7%	1.5%	38.3%	-0.9%	0.0%	0.6%
CCN(CC(=O)Nc1c(Cl)cccc1Cl)C(=O)C1CCN(c2ncnc3sc(C)c(C)c23)CC1	13.2%	13.6%	-23.9%	·	?	-7.8%
COc1ccccc1-n1nnnc1SCC(=O)N(C)C1CCS(=O)(=O)C1 (centres undefined)	9.6%	33.3%	-24.7%	·	-28.0%	0.2%
CCc1cccc(NS(=O)(=O)c2ccc(-n3cccn3)cc2)c1	-25.7%	7.6%	13.1µM*	-10.3%	25.7%	-5.3%
CCCCC1CCC(C(=O)N(C)CC(=O)Nc2cccc(OC)c2)CC1 (centres undefined)	-19.7%	-8.3%	?	·	?	1.4%
C(=N\Nc1nc(N2CCCC2)nc(N2CCCC2)n1)/c1cccnc1	23.8%	25.1%	7.2%	8.9%	27.6%[1.15 µM]	0.1%
